Assay outcomes (PubChem BioAssay)
TIM10 inh: inhibits growth of TIM10 yeast strain | S. cerevisiae TIM10 strain growth, BacTiter-Glo luminescence, 24 h | inhibition, % at 10 µM | 330,000 tested, 1.4% active;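 active = inhibition of 40% or more at the single tested concentration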;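 also: wild-type TIM10 isogenic control strain grown at permissive 25 °C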
tim23-1 inh: growth inhibitors of tim23-1 mutant yeast. S. cerevisiae tim23-1 growth, BacTiter-Glo luminescence, 24 h. inhibition, % at 20 µM. 330,000 tested, 1.3% active;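 active = growth inhibition of the mutant yeast at or above 50%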;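 also: temperature-sensitive mutant grown at 25 °C; plate controls were DMSO-treated mutant yeast for no effect and medium wells lacking yeast for full effect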
PfHsp90 yeast 2: reduces growth (ATP signal) of yeast expressing P. falciparum Hsp90 | S. cerevisiae expressing PfHsp90, BacTiter-Glo ATP, 48 h; yeast lacking PDR1 and PDR3 efflux regulators | inhibition, % at 9.4 µM | 310,000 tested, 0.32% active | AID 504621;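 active = every replicate shows inhibition above about 80%, whatever the replicate mean, limit read from the data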;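 also: 0% = DMSO neutral controls and 100% = 20 µM radicicol positive controls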
tim10-1 inh: growth inhibitors of tim10-1 mutant yeast | inhibition, % at 20 µM | S. cerevisiae tim10-1 ts strain growth, BacTiter-Glo, 24 h | 330,000 tested, 2.2% active;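 active = inhibition of at least 40%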;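 also: mutant grown at 25 °C; 0% = DMSO wells with yeast and 100% = wells holding no yeast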
SKKanGAS inh: SKKanGAS growth inhibition; S. pyogenes SKKanGAS, kanamycin growth, BacTiter-Glo, 6 h; inhibition, % at 7.5 µM; 300,000 tested, 1.3% active;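 active = mean replicate score, as percent of positive control median, at least 50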;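 also: strain carries kanamycin resistance gene driven by streptokinase promoter and grows in 40 µg/ml kanamycin; loss of luminescence reflects streptokinase promoter inhibition or plain growth inhibition; 0% = median of DMSO wells and 100% = positive control at its reference dose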
tim23-1 conf: tim23-1 yeast growth inhibition, confirmed | shares compounds with tim23-1 inh | 4,400 tested, 83% active | inhibition, % at 20 µM | S. cerevisiae tim23-1 growth, BacTiter-Glo luminescence, 24 h;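 active = inhibition above about 39% in either of two replicate wells at 20 µM, limit read from the data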;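 also: temperature-sensitive tim23-1 mutant grown at 25 °C; 0% = DMSO wells with yeast and 100% = medium wells without yeast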
Starred values were filed as active, the others as inactive; x = no result given. This is a sample that favours compounds with a hit; in the whole collection about 4.4% have one here.

SMILES	TIM10 inh	tim23-1 inh	PfHsp90 yeast 2	tim10-1 inh	SKKanGAS inh	tim23-1 conf
COC(=O)C1=NN(c2ccc(C)cc2)C2(S1)SC(C(C)=O)=C(C)N2c1ccccc1 (stereo unspecified)	25	51*	x	35	6	40*
CC(NC(=O)CNC(=O)c1ccccc1Br)c1cccs1 (stereo unspecified)	6	-2	-11	-3	x	x
O=C(NC(=S)NCc1ccco1)c1ccc(Br)cc1	31	56*	x	33	-2	45*
CCC1(O)CC2CN(CCc3c([nH]c4ccccc34)C(C(=O)OC)(c3cc4c(cc3OC)N(C=O)C3C(O)(C(=O)OC)C(OC(C)=O)C5(CC)C=CCN6CCC43C65)C2)C1 (stereo unspecified)	x	x	-8	x	x	x
CCN(C[C@H]1N[C@@](Cc2ccccc2)(C(=O)OC)[C@H]2C(=O)N(C)C(=O)[C@@H]12)C(=O)C1CCCCC1	9	14	6	24	x	x
COc1ccccc1-c1sc2ccccc2c1-c1ccc(O)cc1	33	55*	114*	-19	x	4
CC(C)NC1=C(Cl)C(=O)c2ccccc2C1=O	19	55*	-20	36	1	45*
O=C(CSc1nnc2ccccn12)NNC(=O)c1cccc([N+](=O)[O-])c1	-2	-17	-17	-15	x	x
O=C1C=C(c2ccc(O)cc2)C[C@@H](c2ccc(Cl)cc2)C1	-12	53*	-21	0	x	38
O=C(Cc1ccc([N+](=O)[O-])cc1)N/N=C/c1ccccc1F	6	13	-15	0	-6	x
CC(C)N(Cc1ccccc1)C(=O)C1CCCN(c2ncnc3c2nc2n3CCCCC2)C1 (stereo unspecified)	10	25	19	31	-7	x
COc1ccc(NC(=O)/C(C#N)=C/c2cccnc2)c(OC)c1	27	50*	29	31	16	44*
Cc1ccc(S(=O)(=O)N(CC(=O)NCCSc2ccccn2)c2ccccc2F)cc1	29	15	-15	4	3	x
COc1ccccc1C/C(N)=N/O	13	-1	2	10	-5	x
Cc1cccc(NCC(=O)N/N=C/c2cccc(Br)c2)c1	15	1	-2	-6	-5	x
CC(=NNC(=S)Nc1ccc(C)cc1)c1ccccn1	x	x	42	x	x	x
CCc1ccc2nc(SCC(=O)Nc3nnc(C)s3)c(C)cc2c1	-13	58*	7	8	-6	13
O=C(c1ccco1)N1CCN(C(=O)c2ccc(-c3ccc(Cl)cc3)o2)CC1	18	51*	-3	2	x	40*
O=C(Nc1nccs1)c1ccc(Cl)s1	30	70*	13	25	5	57*
O=C(O)CC1S/C(=N/N=C/C2CC=CCC2)NC1=O (stereo unspecified)	-24	11	-14	3	-1	x
N#C/C(=C\c1ccc(O)cc1)c1nc2ccccc2o1	36	54*	10	33	-13	61*
O=c1oc(-c2ccccc2F)nc2c1cnn2-c1ccccc1	39	56*	-12	33	-10	54*
COc1ccc(OC)c(C(=O)COC(=O)c2ccc([N+](=O)[O-])o2)c1	21	55*	5	23	x	57*
CNC(=O)CN(Cc1ccccc1)S(=O)(=O)c1ccc(Cl)cc1	-1	14	-3	12	0	x
COc1cc2c(cc1OC(C)=O)CCCCC2=O	x	x	7	x	x	x
SMILES	TIM10 inh	tim23-1 inh	PfHsp90 yeast 2	tim10-1 inh	SKKanGAS inh	tim23-1 conf
CCOC(=O)Nc1ccc(C(=O)/C=C/c2ccccc2)cc1	27	58*	6	27	-12	40
O=CN(/C=C1\Sc2ccccc2C1=O)Cc1ccccc1	23	68*	-10	31	1	66*
CC1CCCC(=NNC(=O)C2COc3ccccc3O2)C1 (stereo unspecified)	2	-8	-3	-17	x	x
Cc1noc(C)c1-c1ccc2nc[nH]c(=O)c2c1	2	-7	23	-13	1	x
COc1ccccc1N1CCN(S(=O)(=O)CCNC(=O)CC2CCCCC2)CC1	3	2	x	12	-2	x
CCOc1ccc(C2=CSC3=NCCN23)cc1Cl	16	8	-8	-17	5	x
Cc1c(Cl)cccc1NC(=O)CC1Oc2ccccc2NC1=O (stereo unspecified)	-28	-13	-15	-8	-3	x
COc1ccccc1N1CCN(C(=O)c2cc(-c3ccc4c(c3)OCO4)on2)CC1	3	19	3	12	-3	x
Cc1ccc(O)c(C(=O)c2cnn(C(=O)Cc3csc(C)n3)c2)c1	21	59*	6	37	x	57*
Cc1ccn(-c2ccc(NC(=O)c3cccs3)cc2)n1	38	75*	59	13	6	69*
CCC(C)Sc1cc(C)c(C#N)c2nc3ccccc3n12 (stereo unspecified)	32	54*	-7	17	43	37
CC(C)(C)n1nc(Cc2cccc3ccccc23)c2c(N)ncnc21	22	62*	-14	28	13	62*
C=CCOc1ccc(C(=O)c2ccccc2)c(OCC(=O)NC2(C#N)CCCC2)c1	-11	18	7	-9	-3	x
COc1cc(C(=O)NCC2CCCN2S(=O)(=O)c2cccs2)cc(OC)c1OC (stereo unspecified)	1	0	6	-12	-2	x
O=C(CCCn1c(=O)[nH]c2ccccc2c1=O)NC1CCCCCC1	9	14	8	16	2	x
CC(C)n1c2ccccc2c2nc3ccccc3nc21	20	51*	-19	37	6	52*
C/C(=N\NC(=O)COc1cccc(C)c1)c1ccc2ccccc2c1O	10	7	-13	6	x	x
CC(C)(C)c1ccc(O)c(N=Cc2cc(Br)ccc2O)c1	15	69*	1	12	7	35
Cc1[nH]n(-c2ccc([N+](=O)[O-])cc2)c(=O)c1C=NCCN1CCN(C(=O)c2ccc(F)cc2)CC1	15	30	-18	36	22	x
Cc1ccc(-c2ccc([C@H]3[C@@H]4C=CCC[C@@]4(C)C(=O)N3Cc3ccccc3)c(F)c2)cc1	6	1	-2	18	43	x
Cc1nn(Cc2ccc(F)cc2)c2sc(C(=O)Nc3ccccc3N3CCOCC3)cc12	14	6	5	18	10	x
CC1=CC[C@@]23CCCN2C(=O)CCC[C@H]3C1	-5	89*	-7	13	x	7
O=C(CCl)Nc1cn(-c2ccccc2)nc1-c1ccc(F)cc1	12	61*	x	28	-1	32
COc1ccc(NC(=O)Nc2nc3c(s2)CCCC3)cc1	24	63*	23	20	-4	50*
O=c1[nH]c2ccc(Cl)cc2c(-c2ccccc2)c1N1CCOCC1	9	10	4	19	-8	x
CC1(C)CC(=O)C(N=Nc2ccc(C(F)(F)F)cc2[N+](=O)[O-])=C(O)C1	4	78*	-9	5	39	78*
CCOc1ccc2nc(NC(=O)COC)sc2c1	6	20	x	21	-2	x
